Measured values reported in PubChem BioAssay.
Calls of active or inactive are those of the source. Unless noted, how the calls were made is not given here.

Key:
[1] = resazurin metabolic signal in HepG2 cells – cell-based, resazurin fluorescence, 24 h, PK04 Diversity Set, profiling panel (AID 1172); settings: HepG2 viability, higher = more signal; further: test concentration not given here
[2] = budding yeast growth changes without added modifier – OD600, strain BY4716, 24 h, basal condition, primary screen (AID 1173); settings: S. cerevisiae BY4716 growth, OD600, 24 h; higher = more signal, called active from +8 up or from −8 down
[3] = viability profiling in MM1S myeloma cells – cell-based, resazurin fluorescence, basal, 24 h, PK04 Diversity Set, profiling panel (AID 1174); settings: higher = more signal, called active from +8 up or from −8 down;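 further: MM1S multiple myeloma cell line; test concentration not given here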
[4] = target: Dihydroorotate dehydrogenase (quinone), mitochondrial (Plasmodium falciparum (isolate 3D7)) (UniProt Q08210); assay: inhibition of P. falciparum DHODH – biochemical, C-terminal His tag, absorbance 600 nm, primary screen (AID 1175); settings: PfDHODH enzyme, DCIP absorbance 600 nm; higher = more signal, called active from +8 up or from −8 down;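 further: recombinant parasite enzyme with a five histidine tag at its C terminus; test concentration not given here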
Dihydroorotate dehydrogenase (quinone), mitochondrial (Plasmodium falciparum (isolate 3D7)), sequence (Q08210 whole entry, looked up): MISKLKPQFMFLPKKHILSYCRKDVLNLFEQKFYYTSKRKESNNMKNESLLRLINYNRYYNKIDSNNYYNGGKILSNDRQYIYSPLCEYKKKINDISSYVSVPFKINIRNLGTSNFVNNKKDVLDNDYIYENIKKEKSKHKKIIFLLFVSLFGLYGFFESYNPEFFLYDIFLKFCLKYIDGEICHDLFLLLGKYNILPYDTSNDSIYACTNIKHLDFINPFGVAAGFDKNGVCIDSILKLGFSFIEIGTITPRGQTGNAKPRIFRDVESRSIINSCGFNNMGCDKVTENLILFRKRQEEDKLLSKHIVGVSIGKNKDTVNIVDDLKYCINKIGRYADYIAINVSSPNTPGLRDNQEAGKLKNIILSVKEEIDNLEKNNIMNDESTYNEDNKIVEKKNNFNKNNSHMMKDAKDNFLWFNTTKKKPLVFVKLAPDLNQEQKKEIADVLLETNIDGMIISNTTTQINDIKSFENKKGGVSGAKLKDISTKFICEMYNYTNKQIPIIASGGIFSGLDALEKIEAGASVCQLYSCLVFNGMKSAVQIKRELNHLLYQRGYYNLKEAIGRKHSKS

[5] = inhibition of PAO1 biofilm formation – strain PAO1, LB-PBS medium, absorbance 600 nm, primary screen (AID 1176); further: test concentration not given here; settings: P. aeruginosa PAO1 growth/biofilm, A600, 12 h; higher = more signal
[6] = growth modulation of vineyard yeast isolate – strain RM11-1a, OD600, basal, 24 h, primary screen (AID 1177);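 further: cultures grown under basal conditions with no added stressor; test concentration not given here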; settings: S. cerevisiae RM11-1a growth, OD600, 24 h; higher = more signal, called active from +8 up or from −8 down
[7] = growth of efflux-deficient E. coli DRC39 – strain DRC39, OD650, 24 h, E. coli filamentation inducers, primary screen (AID 1178);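 further: growth measured as culture turbidity by optical density at 650 nm; test concentration not given here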; settings: E. coli DRC39 acrAB, higher = more signal, called active from +8 up or from −8 down
[8] = growth of efflux-deficient E. coli DRC39 – strain DRC39, OD650, 48 h, E. coli filamentation inducers, primary screen (AID 1179);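 further: screen aims at cell division blockers that make cells filament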; settings: E. coli DRC39 delta-acrAB growth, higher = more signal, called active from +8 up or from −8 down
[9] = viability profiling in RPMI8226 myeloma cells – cell-based, resazurin fluorescence, basal, 24 h, PK04 Diversity Set, profiling panel (AID 1180); settings: higher = more signal;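 further: RPMI8826 multiple myeloma cell line at 5000 cells per well; test concentration not given here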
[10] = target: E3 ubiquitin-protein ligase XIAP (Homo sapiens) (UniProt P98170); assay: small molecules binding XIAP protein – biophysical, small-molecule microarray, fluorescence 635 nm, primary screen (AID 1181); settings: higher = more signal;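 further: score merges 667 nm emission and signal to noise over triplicate slides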
E3 ubiquitin-protein ligase XIAP (Homo sapiens), sequence (P98170 whole entry, looked up): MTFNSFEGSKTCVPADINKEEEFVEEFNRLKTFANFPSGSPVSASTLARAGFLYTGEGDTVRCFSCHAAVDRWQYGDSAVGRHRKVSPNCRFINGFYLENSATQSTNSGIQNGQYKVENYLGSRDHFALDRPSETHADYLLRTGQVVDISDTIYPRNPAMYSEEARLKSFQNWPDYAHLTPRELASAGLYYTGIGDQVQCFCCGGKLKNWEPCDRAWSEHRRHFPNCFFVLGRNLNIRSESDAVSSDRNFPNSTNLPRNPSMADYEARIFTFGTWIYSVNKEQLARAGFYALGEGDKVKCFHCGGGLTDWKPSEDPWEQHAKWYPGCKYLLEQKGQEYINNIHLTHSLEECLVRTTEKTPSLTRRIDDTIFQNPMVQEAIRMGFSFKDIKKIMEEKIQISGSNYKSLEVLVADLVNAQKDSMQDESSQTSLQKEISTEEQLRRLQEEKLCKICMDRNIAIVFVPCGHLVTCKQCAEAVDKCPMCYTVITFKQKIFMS

Compound | z-score [1] | z-score [2] | z-score [3] | composite z-score [4] | z-score [5] | z-score [6] | z-score [7] | z-score [8] | z-score [9] | composite z-score [10]
COc1ccc([Si](C)(C)[C@@H]2[C@@H](CC(=O)N3Cc4ccccc4C[C@H]3CO)O[C@]3(C(=O)N(C)c4c(Br)cc(C)cc43)[C@H]2C)cc1 | -2.26 | -1.5 (inactive) | -6.01 (inactive) | 0.961 (inactive) | 1.85 (inactive) | 1.7 (inactive) | 1.34 (inactive) | 1.01 (inactive) | -5.76 | -0.089
CCC(CC)C(O)C1C=CC2C(=O)N(C)C(=O)C2N1Nc1ccccc1 (stereo not given) | -0.138 | -0.692 (inactive) | -0.193 (inactive) | -0.546 (inactive) | 1.12 (inactive) | -0.0874 (inactive) | -0.53 (inactive) | -0.662 (inactive) | 0.257 | 0.661
CCOc1cc(C(O)C2C=CC3C(=O)N(c4ccccc4)C(=O)C3N2Nc2ccccc2)ccc1O (stereo not given) | -0.147 | -2.46 (inactive) | -1.07 (inactive) | 0.392 (inactive) | 1.1 (inactive) | 1.16 (inactive) | -0.345 (inactive) | -0.649 (inactive) | -0.0963 | -0.189
NCCCCCNC(=O)[C@@H]1C[C@@H]2C(=O)NCC(=O)N2[C@@H]1c1ccc(O)cc1 | 0.0154 | -0.54 (inactive) | 0.236 (inactive) | -1.28 (inactive) | 0.227 (inactive) | 0.225 (inactive) | 0.121 (inactive) | 0.654 (inactive) | -0.9 | 0.348
O=C1OCCC/C=C\[C@H]2OC34C=CCN(c5ccc6ccccc6c5)C(=O)[C@H]3N(CCCCCCO)C(=O)[C@@H]4C12 (stereo not given in full) | -0.156 | -1.28 (inactive) | 0.241 (inactive) | -1.97 (inactive) | 0.481 (inactive) | -1.49 (inactive) | 0.374 (inactive) | 1.01 (inactive) | 0.152 | 0.115
O=C1OCCC/C=C\[C@H]2OC34C=CCN(Cn5nnc6ccccc65)C(=O)[C@H]3N(CCO)C(=O)[C@@H]4C12 (stereo not given in full) | -0.345 | -0.0322 (inactive) | 0.158 (inactive) | 1.16 (inactive) | 0.469 (inactive) | 0.821 (inactive) | 0.254 (inactive) | -0.146 (inactive) | 0.0966 | 0.213
C=C(COC)/C(=C/C[C@H](OC(=O)c1ccncc1)c1ccc(OCCO)cc1)c1cnc2ccccc2c1 | 0.444 | -0.309 (inactive) | -0.389 (inactive) | -3.5 (inactive) | 0.424 (inactive) | -0.401 (inactive) | -0.802 (inactive) | -0.679 (inactive) | -0.342 | -0.174
